# Measured values taken from ChEMBL document CHEMBL4513151, “CO-ADD screening of Institut Català d'Investigació Química (Spain) compounds”.
# Several values for one entry are separate records, joined by “and”; a condition that tells them apart may be missing. Identical values can stand only once. Entries with a potency or affinity are not part of this list.
# How the values were obtained:
# [1] = system: Klebsiella pneumoniae; details: Concentration 32 ug.mL-1, ASSAY_TEST Inhibition of Bacterial Growth, detection method Absorption (OD600), MEDIA CAMHB, plate type 384well, NBS, CORNING #3640, time 18 hr
# [2] = system: Candida albicans; details: 32 ug/mL
# [3] = system: Cryptococcus neoformans; details: Concentration 32 ug.mL-1, ASSAY_TEST Inhibition of Fungal Growth, detection method Resazurin, Absorption (OD600-OD570), plate type 384well, NBS, CORNING #3640
SMILES,Inhibition [1] [%],Inhibition [2],Inhibition [3] [%],Inhibition ([1]; 32 ug/mL),Inhibition ([3]; 32 ug/mL)
C=C1CC2(COC(C)(C)OC2)C[C@@H]1[C@@H](Nc1ccc(Br)cc1)c1ccccc1,31.4,6.45%,-62.96,,
C=C1CC(C(=O)OC)(C(=O)OC)C[C@@H]1[C@H](c1ccccc1)n1ccc2ccc(Cl)cc21,17.79,3.75%,-67.72,,
C[C@]12CC[C@@](c3ccc(C(F)(F)F)cc3)(O1)[C@H]1C=C[C@H](OC(=O)c3ccccc3)[C@H]12,,-0.5% and 4.46%,,10.18% and 19.4%,
C[C@]12CC[C@@](C3CCCC3)(O1)[C@H]1C=C[C@H](OC(=O)c3ccccc3)[C@H]12,19.59,4.96%,-56.17,,
C[C@]12CC[C@@](c3ccccc3)(O1)[C@H]1C=C[C@H](OC(=O)c3ccccc3)[C@H]12,,-1.59% and 4.39%,,,-55.26% and -63.64%
C[C@]12CC[C@@H](O1)[C@H]1C=C[C@H](OC(=O)c3ccccc3)[C@H]12,19.45,6.1%,-82.89,,
C[C@]12CC[C@@](c3ccc4ccccc4c3)(O1)[C@H]1C=C[C@H](OC(=O)c3ccccc3)[C@H]12,30.93,2.97%,-55.94,,
C=C1CC(COCc2ccc(OC)cc2)(COCc2ccc(OC)cc2)C[C@@H]1[C@@H](Nc1ccc(Br)cc1)c1ccccc1,3.98,-6.97%,-42.12,,
C[C@@H]1CC(=O)C=C2C(=O)[C@@H]3[C@@H](C3(C)C)[C@]21C,18.57,-0.58%,-14.72,,
C=C1CC(COC)(COC)C[C@@H]1[C@@H](Nc1ccc(Br)cc1)c1ccccc1,12.17,5.3%,-62.06,,
C=C1CC(C(=O)OC)(C(=O)OC)C[C@@H]1[C@H](c1ccccc1)n1ccc2ccccc21,21.67,-0.58%,-68.85,,
C[C@]12CC[C@@](C)(O1)[C@H]1C=C[C@H](OC(=O)c3ccccc3)[C@H]12,15.14,5.91%,-25.36,,
C=C1CC(C(=O)OC)(C(=O)OC)C[C@@H]1[C@@H](NS(=O)(=O)c1ccc(C)cc1)c1ccccc1,18.19,0.13%,-29.89,,
C[C@]12CC[C@@](C3CC3)(O1)[C@H]1C=C[C@H](OC(=O)c3ccccc3)[C@H]12,,3.68% and 4.72%,,19.23% and 15.4%,
